Screening results: PubChem BioAssay, Center for Chemical Genomics, University of Michigan
Shown is part of a subset that was picked to be rich in hits.
Dicer processing – blocks human Dicer maturation of pre-miR-21 | Q9UPY3 | cat-ELCCA pre-miR-21 Dicer processing, chemiluminescence; stronger effect = higher value | z-score at 25 µM | 47,000 compounds, 6% hits; in the data active = z-score above about 3, passing the limit was not always enough;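 also: plate controls were vehicle for no effect and no enzyme for full effect; higher signal means more uncleaved substrate so more Dicer inhibition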
* = called active by the depositor.

What do the screens show for `Cc1cc(C)c(Nc2nnns2)c(C)c1`?
Dicer processing: -2.25

What do the screens show for `CCCCC(=O)N(c1ccc2oc(=O)sc2c1)S(=O)(=O)c1ccc(OC)c(OC)c1`?
Dicer processing: 3.86*

How did S=c1[nH]nc(NC2CCCCC2)s1 do in these assays?
Dicer processing: 0.77

What do the screens show for `Clc1ccc(CNc2nc3ccccc3n2CCN2CCCCC2)cc1`?
Dicer processing: 3.23*

How did c1ccc(-c2nc(N3CCCCC3)nc3ccccc23)cc1 do in these assays?
Dicer processing: 0.2

How did O=[N+]([O-])c1cc(C(F)(F)F)ccc1NCc1ccccc1 do in these assays?
Dicer processing: -0.42

How did N#CNC(=Nc1ccccc1)Oc1ccccc1 do in these assays?
Dicer processing: -0.23

How did O=C(NNc1cc(Cl)ccc1Cl)C1CCCS1 (centres undefined) do in these assays?
Dicer processing: 1.64

What do the screens show for `Cc1ccc(C)c(NS(=O)(=O)c2cccc3cccnc23)c1`?
Dicer processing: -0.09

What do the screens show for `CCOC(=O)NC(=O)c1cn(Cc2cccs2)c(=O)n(Cc2ccc(Cl)cc2)c1=O`?
Dicer processing: 0.07

How did S=C(NNc1ccccc1)c1ccccc1 do in these assays?
Dicer processing: 5.18*

Results for Cc1ccc(-c2csc3nnc(SCC(=O)Nc4nsc(-c5ccccc5)n4)n23)cc1 ?
Dicer processing: 4.59*

Results for O=C(CSc1nnnn1-c1ccccc1)Nc1nsc(-c2ccc(Cl)cc2)n1 ?
Dicer processing: 2.38

Results for O=C1C(Oc2ccc(Cl)cc2)C(c2ccc3c(c2)OCO3)N1CC1CCCO1 (centres undefined) ?
Dicer processing: 0.87

What do the screens show for `O=C(CSc1nc2ccccc2s1)N1CCOCC1`?
Dicer processing: 1.02

What do the screens show for `Cc1ccnc(NC(c2ccc(N(C)C)cc2)c2ccc3cccnc3c2O)c1` (centres undefined)?
Dicer processing: 6.27

How did CCCC(=O)N(c1ccc2oc(=O)sc2c1)S(=O)(=O)c1ccc(F)cc1 do in these assays?
Dicer processing: -1.65

How did COc1nc(C)ccc1-c1noc(-c2cccnc2)n1 do in these assays?
Dicer processing: 1.84

How did O=c1c(-c2ccccc2)c(O)c2cccc3c2n1CCC3 do in these assays?
Dicer processing: 0.11

How did CCOC(=O)N1c2ccccc2Sc2ccccc21 do in these assays?
Dicer processing: 0.27

Results for CCOC(=O)c1sc(-c2ccccc2)nc1OC ?
Dicer processing: 1.72

What do the screens show for `CC(C)(C)NC(=S)N/N=C/C=N/NC(=S)NC(C)(C)C`?
Dicer processing: 4.3*

What do the screens show for `Cc1cc(C)c(S(=O)(=O)Nc2nc3ccccc3s2)c(C)c1`?
Dicer processing: -3.92

Results for N=c1sc2ccccc2n1-c1ccccc1 ?
Dicer processing: -2.79

Results for CCOC(=O)C1CCN(c2sccc2[N+](=O)[O-])CC1 ?
Dicer processing: 0.88

Results for S=C1NCN(CCc2ccncc2)CN1 ?
Dicer processing: -0.47

What do the screens show for `CSC(SC)=C(C#N)C(=O)c1cccc(C)c1`?
Dicer processing: -0.63

How did COc1ccc(Nc2nc(-c3cccnc3)cs2)cc1 do in these assays?
Dicer processing: 1.6

What do the screens show for `O=C1c2cccc3cccc(c23)C(=O)N1Nc1ccccc1`?
Dicer processing: 0.66

What do the screens show for `CC1(C)CC(=O)C2=C(C1)N=C1c3ccccc3C(=O)C1C2c1ccc(O)c(O)c1` (centres undefined)?
Dicer processing: 6.42

Results for CCCc1cc(=O)[nH]c(SCC(=O)Nc2ccc(F)c(Cl)c2)n1 ?
Dicer processing: 3.13*

What do the screens show for `CCCc1cc(=O)[nH]c(SCc2ccc(Cl)cc2)n1`?
Dicer processing: -3.47

How did CCOC(=O)C1=C(C)NC2=C(C(=O)CC(c3ccccc3)C2)C1c1cc(C)sc1SC (centres undefined) do in these assays?
Dicer processing: 0.21

How did CCOc1ccc(N2C(=O)C3ON(c4ccccc4)C(c4ccco4)C3C2=O)cc1 (centres undefined) do in these assays?
Dicer processing: -1.3

Results for S=C(Nc1ccccc1Cl)N1CCc2ccccc2C1 ?
Dicer processing: -0.33

How did C=C1SC(Nc2cccc(C(F)(F)F)c2)=NC12CCCCC2 do in these assays?
Dicer processing: -1.09

What do the screens show for `CC1(C)CC(=O)C2=C(C1)Nc1ccccc1NC2c1ccccc1F` (centres undefined)?
Dicer processing: -0.61

Results for CCN(CC)CC(=O)Nc1cc(C)nn1-c1ccccc1 ?
Dicer processing: 1.6

How did CC(C)(CC(=O)O)CC(=O)NCc1csc2ccccc12 do in these assays?
Dicer processing: 4.45*

What do the screens show for `Cc1ccc(C2/C(=C(\O)c3ccc(Br)cc3)C(=O)C(=O)N2CCCN(C)C)cc1` (centres undefined)?
Dicer processing: 2.67

Results for N#Cc1cnn(-c2ccccc2)c1NC(=O)CSc1nnc(-c2ccc(Cl)cc2)o1 ?
Dicer processing: -0.2

Results for CCCOC(=O)C1=C(C)NC2=C(C(=O)CC(c3cccs3)C2)C1c1ccc(F)cc1 (centres undefined) ?
Dicer processing: 2.8

What do the screens show for `COc1ccc(OC)c(C2Oc3ccccc3C3CC(c4ccccc4O)=NN32)c1` (centres undefined)?
Dicer processing: 5.97*

How did Cc1cc(Nc2ccccc2)n2ncnc2n1 do in these assays?
Dicer processing: -1.45

What do the screens show for `Cc1cccc2c1N(C(=S)Nc1ccccc1Cl)CCC2`?
Dicer processing: 1.61

Results for C=CCN1C(=O)C2(/C(=C(/O)c3ccc(Cl)cc3)C(=O)C(=O)N2CCCOC)c2ccccc21 (centres undefined) ?
Dicer processing: 3.38*

What do the screens show for `COC(=O)COc1ccc2c(=O)c(Oc3ccccc3Cl)c(C(F)(F)F)oc2c1`?
Dicer processing: -1.08

What do the screens show for `S=C(NN=C1CCCC1)NC1CC2CCC1C2` (centres undefined)?
Dicer processing: -0.5

How did Cc1cccc(C)c1N1C(=O)CSCC1=O do in these assays?
Dicer processing: -2.44

Results for COc1ccc(OC)c(CN2CCN(S(=O)(=O)c3ccc(Cl)cc3)CC2)c1 ?
Dicer processing: 3.07*

How did COc1ccc(OC)c(C(=O)CC2(O)C(=O)N(C(C)C)c3ccccc32)c1 (centres undefined) do in these assays?
Dicer processing: 0.57

How did c1coc(-c2nc3ccccc3nc2-c2ccco2)c1 do in these assays?
Dicer processing: -0.72

How did CS(=O)(=O)CS(=O)(=O)NCc1ccc(Cl)cc1 do in these assays?
Dicer processing: -1.11

Results for COc1ccccc1N1C(=O)C2C3C=CC(CC3)C2C1=O (centres undefined) ?
Dicer processing: 0.02

How did COc1ccc(-c2coc3cc4oc(=O)c5cc(OC)ccc5c4cc23)cc1 do in these assays?
Dicer processing: 3.79*

How did CCn1c2ccccc2c2cc(NC(=O)C(=O)NCC3CCCO3)ccc21 (centres undefined) do in these assays?
Dicer processing: 1.75

What do the screens show for `CCOCCOC(=O)C1=C(C)NC2=C(C(=O)CC(c3cccs3)C2)C1c1ccc(OC)c(O)c1` (centres undefined)?
Dicer processing: -0.96

How did Cn1c(=O)c2c(nc(Oc3ccc(F)cc3)n2Cc2ccc(F)cc2)n(C)c1=O do in these assays?
Dicer processing: -0.88

How did COCCCN1C(=O)C(=O)/C(=C(/O)c2ccc(C)cc2)C1c1ccc(F)cc1 (centres undefined) do in these assays?
Dicer processing: -1.53

How did CCCOc1ccc(C2c3c(oc4ccccc4c3=O)C(=O)N2c2nnc(C)s2)cc1OCC (centres undefined) do in these assays?
Dicer processing: -0.5

What do the screens show for `FC(F)(F)c1cccc(N=Cc2c(-c3ccccc3)nc3n2CCS3)c1`?
Dicer processing: 2.74

Results for CCCCOC(=O)n1c(=O)oc2cc(S(=O)(=O)Nc3ccc(C)cc3)ccc21 ?
Dicer processing: 3.3*

Results for O=C(NC1CCCC1)NS(=O)(=O)c1ccccc1Cl ?
Dicer processing: 3.22*

How did Cn1c(=O)c2c(nc(N3CCOCC3)n2Cc2ccc(Cl)cc2)n(C)c1=O do in these assays?
Dicer processing: -0.46

Results for CC(=O)c1ccc(SC(C)C)c([N+](=O)[O-])c1 ?
Dicer processing: -2.3

How did CC(C)(C)c1ccc(-c2nnc(Sc3cnc([N+](=O)[O-])s3)o2)cc1 do in these assays?
Dicer processing: 5.84

Results for CCCN(CCC)S(=O)(=O)c1cccc(-c2cn3cccc(C)c3n2)c1 ?
Dicer processing: 0.04
